Compounds with a hit are over-represented: about 19% of the library has one in this group of screens.
TDP1 cell noCPT – qHTS for Inhibitors of human tyrosyl-DNA phosphodiesterase 1 (TDP1): qHTS in cells in absence of CPT; 420,000 tested, 15% active; Potency, µM (top dose mostly 46.2 µM), most hits filed as inhibitors; DT40 Tdp1-/- hTDP1 cells, no CPT, ATP luminescence, 48 h; also: nearly all actives have a fitted effect of over 55% in size
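No-CPT arm: Tdp1-/-;hTDP1 DT40 cells (400/well) plus compounds, incubated ≥48 hr at 37 °C. Readout CellTiter-Glo luminescence.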
HepG2 viability – counter-screen for TGF-b inhibitors: cytotoxicity in HepG2 cells. HepG2 CAGA-GFP viability, ATP luminescence, 18 h. Potency, µM (titrated, usually from 46.1 µM), most hits filed as cytotoxic. 410,000 tested, 0.76% active
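HepG2 CAGA-GFP cells (1000/well, DMEM with 1% FBS) received compound, then TGF-beta at 500 pg/mL final, and were incubated 18 hours at 37 degrees C. Viability was read by CellTiter-Glo luminescence. Media-only wells were set as complete cell-killing and DMSO as no toxicity.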
DT40 TDP1 CPT – growth inhibition of DT40 Tdp1-/-;hTDP1 cells with camptothecin (screen for TDP1 inhibitors); chicken DT40 Tdp1-/-;hTDP1 cells + 20 nM CPT, ATP luminescence, 48 h; Potency, µM (doses to about 46.2 µM), hits mostly inhibitors; 420,000 tested, 12% active; also: nearly all actives have a fitted effect of over 55% in size
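Cell growth measured by CellTiter-Glo luminescence after a minimum 48 h, 37 C compound exposure with 20 nM CPT in Tdp1-knockout DT40 cells stably expressing hTDP1, seeded 400/well; qHTS titration format.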
TGFb SMAD3 inh – inhibitors of TGF-b signaling | HepG2 CAGA-GFP TGF-b/SMAD3 reporter, GFP fluorescence, 18 h; TGF-beta stimulated, 500 pg/mL final | 410,000 tested, 1.2% active | Potency, µM (top dose mostly 46.1 µM), actives largely listed as inhibitors; also: nearly all actives have a fitted effect of over 65% in size
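Read-out: total well GFP (ex488/em500-530) summed from mean per-cell fluorescence. Cells: HEPG2 CAGA-GFP, 1% FBS DMEM, 18 h at 37 degrees C with 500 pg/mL final TGF-beta. Unstimulated wells served as the full-inhibition control; stimulated DMSO wells = 0%.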
IL1B secr inh – inhibitors of inflammasome signaling (IL-1 beta secretion). activity change, % at 57.5 µM. AID 743279. 360,000 tested, 4.7% active. THP-1 LPS/ATP IL-1B secretion, AlphaLISA, 16 h; stronger effect = lower value; in the data active = activity change below about -50%; inconclusive = mostly about -30% to -49%
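THP-1 cells pretreated 1 hr with compounds (up to 57.5 uM final), then stimulated with LPS (250 ng/mL final) plus ATP (1.25 mM final); secreted IL-1B measured by AlphaLISA after 16 hr, decreased signal indicating inhibition.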
TDP1 block – TDP1 (human) enzyme inhibition; Q9NUW8; Potency, µM (highest dose often 130 µM), actives largely listed as inhibitors; 350,000 tested, 0.28% active; recombinant TDP1, AlphaScreen DNA substrate cleavage; also: nearly all actives have a fitted effect of over 40% in size
Target sequence (Q9NUW8 whole entry, looked up): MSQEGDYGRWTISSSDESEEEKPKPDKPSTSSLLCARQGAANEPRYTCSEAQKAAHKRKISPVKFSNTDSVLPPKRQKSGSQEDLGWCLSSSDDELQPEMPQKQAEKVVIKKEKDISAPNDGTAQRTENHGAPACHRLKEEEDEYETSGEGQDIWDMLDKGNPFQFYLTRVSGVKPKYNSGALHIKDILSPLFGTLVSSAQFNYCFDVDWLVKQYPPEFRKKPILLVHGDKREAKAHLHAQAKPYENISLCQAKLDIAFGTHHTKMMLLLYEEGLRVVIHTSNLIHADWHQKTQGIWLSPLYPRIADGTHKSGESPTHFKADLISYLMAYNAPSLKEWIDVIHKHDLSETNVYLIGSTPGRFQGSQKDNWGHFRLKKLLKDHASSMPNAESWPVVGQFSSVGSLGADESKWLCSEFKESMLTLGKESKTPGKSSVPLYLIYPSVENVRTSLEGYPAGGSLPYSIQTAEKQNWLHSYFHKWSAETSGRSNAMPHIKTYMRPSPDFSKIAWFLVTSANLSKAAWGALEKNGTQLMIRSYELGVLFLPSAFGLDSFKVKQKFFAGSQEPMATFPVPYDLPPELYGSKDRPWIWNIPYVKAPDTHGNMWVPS
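AlphaScreen read-out: signal falls as enzyme removes the 3' tyrosine-FITC from a 5'-biotinylated DNA oligo (15 nM, 5 min, RT). Enzyme was E. coli-made recombinant Tdp1 at 1 nM, exposed to compound for 15 min beforehand; beads 10 ug/ml, 10 min.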
Large screens that a line does not name were inactive. Unless noted, calls follow the shape of the dose curve; as a rule, active = well fitted curve in the direction sought with a large enough effect; inconclusive = small, poorly fitted or top-dose-only effect, or another doubt; inactive = no such curve, though single readings can be large; an effect the other way counts as inactive or inconclusive.

CC(C)(C)c1ccc(S(=O)(=O)CC(O)CSc2nc3c(cc2C#N)CCCC3)cc1 (centres undefined)	none
Cc1cc(-c2nn3c(-c4ccccc4)nnc3s2)c2ccccc2n1	TDP1 cell noCPT 18µM, DT40 TDP1 CPT inconclusive
Cc1c(Cl)cccc1Nc1nn2c(=O)c3ccc(C(=O)NCCc4ccccc4)cc3nc2s1	TDP1 cell noCPT 5.2µM, DT40 TDP1 CPT 8.2µM (no result: IL1B secr inh)
CN1CCN(S(=O)(=O)c2cccc(C(=O)Nc3sc4c(c3-c3nc5ccccc5[nH]3)CCCC4)c2)CC1	TDP1 cell noCPT 13µM, DT40 TDP1 CPT 15µM
NS(=O)(=O)c1ccc(NC(=O)CSc2cn[nH]n2)cc1	none (no result: TDP1 block)
CCc1ccc(CNC(=O)c2ccc3c(c2)nc2n3CCOC2)cc1	TDP1 cell noCPT inconclusive (no result: IL1B secr inh)
CC(=O)NC(Cc1ccc([N+](=O)[O-])cc1)C(=O)NCC(N)C(=O)c1ccccc1 (centres undefined)	TDP1 cell noCPT 5.6µM, DT40 TDP1 CPT 22µM (no result: HepG2 viability, TGFb SMAD3 inh, IL1B secr inh, TDP1 block)
Cc1ccc(CNC(=O)Cn2c(=O)n(-c3ccc(Cl)cc3)c(=O)c3c(C)c(C)sc32)cc1	none (no result: IL1B secr inh)
COc1cccc(-c2nc3c(C#N)c[nH]n3c2NC2CCC(C)CC2)c1 (centres undefined)	TDP1 cell noCPT inconclusive, DT40 TDP1 CPT inconclusive (no result: IL1B secr inh)
N#Cc1ccc(CN2CCN(C(=O)CNS(=O)(=O)c3ccc4c(c3)OCCCO4)CC2)cc1	none
COc1c(O)cc2c(-c3ccccc3)cc(=O)oc2c1OC	none (no result: HepG2 viability, TGFb SMAD3 inh, IL1B secr inh)
Cn1nc(C(=O)NCc2cccc(Cl)c2)c2c1-c1ccccc1S(=O)(=O)C2	TDP1 cell noCPT inconclusive, DT40 TDP1 CPT inconclusive, TGFb SMAD3 inh inconclusive
COCCc1ccc(OC2(C)CCN(Cc3ccc(OC)c4ccccc34)C2)cc1 (centres undefined)	TDP1 cell noCPT 16µM, DT40 TDP1 CPT inconclusive (no result: TDP1 block)
COc1ccc(C(CNC(=O)Cc2cc(OC)c(OC)c(OC)c2)N2CCCC2)cc1 (centres undefined)	none
O=C(CCCN1C(=O)/C(=C\c2cccs2)SC1=S)Nc1ccccn1	TDP1 cell noCPT 16.4µM, DT40 TDP1 CPT inconclusive, TGFb SMAD3 inh inconclusive
CCOc1ccc(C2c3[nH]c4ccccc4c3CCN2C(=O)CCc2ccccc2)cc1 (centres undefined)	TDP1 cell noCPT inconclusive, DT40 TDP1 CPT inconclusive (no result: IL1B secr inh)
O=C(NC1CC1)c1ccc2sc([C@H]3C[C@H](O)[C@@H](CO)O3)nc2c1	none (no result: TDP1 block)
COc1ccc(N2c3ccccc3CN(Cc3ccccc3)[C@@H](C)[C@H]2Cc2c(C)cccc2C)cc1	TDP1 cell noCPT 16.4µM, DT40 TDP1 CPT 18.4µM (no result: HepG2 viability, TGFb SMAD3 inh, TDP1 block)
CCCCN(CC)CCNC(=O)c1cc2c(=O)oc3ccc(C)cc3c2s1	TDP1 cell noCPT inconclusive, DT40 TDP1 CPT inconclusive (no result: IL1B secr inh)
O=c1[nH]cnc2c1sc1nc3c(c(-c4ccc(Cl)cc4)c12)CCC3	none
Cc1cc(CNC(=O)COC(=O)c2ccc(Cl)c(N)c2)cc(C)c1O	none (no result: TDP1 block)
Cc1ccc(C)c(N(C)C(=O)c2coc(=O)c3ccccc23)c1	TDP1 cell noCPT 23.1µM, DT40 TDP1 CPT inconclusive
C[C@@H]1OC(OC2CC[C@@]3(C)C(CC[C@@]4(C)C3CC=C3C5CC(C)(C)CC[C@]5(C(=O)OC5OCC(O)[C@@H](O)[C@@H]5OC5O[C@@H](C)[C@H](O[C@H]6OC(CO)C(O)C(O)C6O)C(O)C5O)C(O)C[C@@]34C)C2(C)C)C(O)C(O)[C@H]1OC1OCC(O)C(O)[C@H]1O (some centres undefined)	TDP1 cell noCPT inconclusive, DT40 TDP1 CPT 15µM (no result: HepG2 viability, TGFb SMAD3 inh, IL1B secr inh, TDP1 block)
O=c1c2cc3c(cc2nc2sc(Nc4ccccc4)nn12)OCO3	TDP1 cell noCPT inconclusive (no result: IL1B secr inh)
COc1ccc(C2(c3ccc(OC)cc3)NC(=O)N(Cn3nnc4ccccc4c3=O)C2=O)cc1	TDP1 cell noCPT inconclusive, DT40 TDP1 CPT 21µM
CCN(C(=O)COc1cc(=O)n(CC)c2ccccc12)c1cccc(Cl)c1	TDP1 cell noCPT inconclusive, DT40 TDP1 CPT 14.6µM

Screening results (PubChem)
